# Assay results reported in the supplement of paper PMC10369915.
# Biological target: SHP2 N-SH2 domain T42A
# Assay: log2 enrichment relative to wild-type ITIM peptide; higher = stronger binding
row,Binder,log2 enrichment
1,VFSVDYGEADF [PD-1 ITIM pTyr223 peptide variant L226A],-1.51
2,VFSCDYGELDF [PD-1 ITIM pTyr223 peptide variant V221C],-0.523
3,VFSVDYGELDA [PD-1 ITIM pTyr223 peptide variant F228A],-1.56
4,VFSADYGELDF [PD-1 ITIM pTyr223 peptide variant V221A],-1.17
5,VFTVDYGELDF [PD-1 ITIM pTyr223 peptide variant S220T],0.338
6,VFGVDYGELDF [PD-1 ITIM pTyr223 peptide variant S220G],-0.124
7,VFSVTYGELDF [PD-1 ITIM pTyr223 peptide variant D222T],0.636
8,VFDVDYGELDF [PD-1 ITIM pTyr223 peptide variant S220D],-0.682
9,VFSVDYGSLDF [PD-1 ITIM pTyr223 peptide variant E225S],-0.714
10,VFSVAYGELDF [PD-1 ITIM pTyr223 peptide variant D222A],1.52
11,VFSVDYGELDE [PD-1 ITIM pTyr223 peptide variant F228E],-1.51
12,AFSVDYGELDF [PD-1 ITIM pTyr223 peptide variant V218A],0.0307
13,VFAVDYGELDF [PD-1 ITIM pTyr223 peptide variant S220A],-0.133
14,VFSVDYGELDN [PD-1 ITIM pTyr223 peptide variant F228N],-1.38
15,VFSVDYAELDF [PD-1 ITIM pTyr223 peptide variant G224A],1
16,VFSVDYDELDF [PD-1 ITIM pTyr223 peptide variant G224D],-0.746
17,VFSVDYGETDF [PD-1 ITIM pTyr223 peptide variant L226T],-1.57
18,VFSNDYGELDF [PD-1 ITIM pTyr223 peptide variant V221N],-1.45
19,VFSVDYGESDF [PD-1 ITIM pTyr223 peptide variant L226S],-1.51
20,VFSVDYGEEDF [PD-1 ITIM pTyr223 peptide variant L226E],-1.51

row,Binder,log2 enrichment
1,VFSVDYQELDF [PD-1 ITIM pTyr223 peptide variant G224Q],-0.168
2,VFSVDYGELDQ [PD-1 ITIM pTyr223 peptide variant F228Q],-1.43
3,VFNVDYGELDF [PD-1 ITIM pTyr223 peptide variant S220N],-0.0661
4,GFSVDYGELDF [PD-1 ITIM pTyr223 peptide variant V218G],0.152
5,VFSTDYGELDF [PD-1 ITIM pTyr223 peptide variant V221T],-0.962
6,VFSEDYGELDF [PD-1 ITIM pTyr223 peptide variant V221E],-1.41
7,SFSVDYGELDF [PD-1 ITIM pTyr223 peptide variant V218S],0.0685
8,VFSVDYSELDF [PD-1 ITIM pTyr223 peptide variant G224S],0.528
9,VFSVDYGELDD [PD-1 ITIM pTyr223 peptide variant F228D],-1.56
10,TFSVDYGELDF [PD-1 ITIM pTyr223 peptide variant V218T],-0.0485
11,VFSVDYGENDF [PD-1 ITIM pTyr223 peptide variant L226N],-1.33
12,VFSVDYCELDF [PD-1 ITIM pTyr223 peptide variant G224C],-0.184
13,VFSVDYGELDC [PD-1 ITIM pTyr223 peptide variant F228C],-1.54
14,VGSVDYGELDF [PD-1 ITIM pTyr223 peptide variant F219G],0.639
15,VFSVDYGALDF [PD-1 ITIM pTyr223 peptide variant E225A],-0.501
16,VFSDDYGELDF [PD-1 ITIM pTyr223 peptide variant V221D],-1.38
17,VFSVDYGQLDF [PD-1 ITIM pTyr223 peptide variant E225Q],0.0512
18,VFSVDYGDLDF [PD-1 ITIM pTyr223 peptide variant E225D],-0.183
19,EFSVDYGELDF [PD-1 ITIM pTyr223 peptide variant V218E],-0.155
20,VFSVDYGELQF [PD-1 ITIM pTyr223 peptide variant D227Q],-0.79

row,Binder,log2 enrichment
1,VFSVDYGCLDF [PD-1 ITIM pTyr223 peptide variant E225C],-0.897
2,VFSVDYTELDF [PD-1 ITIM pTyr223 peptide variant G224T],0.883
3,VFSVDYGELGF [PD-1 ITIM pTyr223 peptide variant D227G],-1.31
4,VNSVDYGELDF [PD-1 ITIM pTyr223 peptide variant F219N],0.243
5,VFSVDYGELCF [PD-1 ITIM pTyr223 peptide variant D227C],-0.854
6,VFSVDYGEQDF [PD-1 ITIM pTyr223 peptide variant L226Q],-1.5
7,VFCVDYGELDF [PD-1 ITIM pTyr223 peptide variant S220C],-0.382
8,VFSVDYGGLDF [PD-1 ITIM pTyr223 peptide variant E225G],-1.11
9,VFSVDYNELDF [PD-1 ITIM pTyr223 peptide variant G224N],-0.336
10,NFSVDYGELDF [PD-1 ITIM pTyr223 peptide variant V218N],0.14
11,VFSVDYEELDF [PD-1 ITIM pTyr223 peptide variant G224E],-0.506
12,VFEVDYGELDF [PD-1 ITIM pTyr223 peptide variant S220E],-0.481
13,VFSVDYGELDS [PD-1 ITIM pTyr223 peptide variant F228S],-1.4
14,VCSVDYGELDF [PD-1 ITIM pTyr223 peptide variant F219C],-0.255
15,VHSVDYGELDF [PD-1 ITIM pTyr223 peptide variant F219H],0.536
16,QFSVDYGELDF [PD-1 ITIM pTyr223 peptide variant V218Q],0.0173
17,VTSVDYGELDF [PD-1 ITIM pTyr223 peptide variant F219T],0.41
18,VFQVDYGELDF [PD-1 ITIM pTyr223 peptide variant S220Q],-0.0797
19,VFSVDYGELTF [PD-1 ITIM pTyr223 peptide variant D227T],-0.714
20,VFSVDYGELDG [PD-1 ITIM pTyr223 peptide variant F228G],-1.54
